The source of these data is PubChem BioAssay (NCATS).

A number with no mark means an inactive call. The source made the active and inactive calls. How the calls were made is not given here.

Experiment [1] concerns the target Nuclear receptor subfamily 1 group I member 2 (Rattus norvegicus) (UniProt Q9R1A7). Put plainly: qHTS assay for small molecule activators of the rat pregnane X receptor (rPXR) signaling pathway (AID 651751). The conditions noted are these: rPXR reporter cells, luciferase (One-Glo), 24 h.
A short description of experiment [2]: qHTS assay for small molecule activators of the human pregnane X receptor (PXR) signaling pathway (AID 720659). The conditions noted are these: DPX-2 HepG2 CYP3A4-luciferase, 24 h; series mostly up to 92.3 µM. On the technique in general: qHTS replaces the single test concentration by a dilution series.
Further: 0% is about no effect.

Sequence of Nuclear receptor subfamily 1 group I member 2 (Rattus norvegicus) (Q9R1A7 whole entry, looked up): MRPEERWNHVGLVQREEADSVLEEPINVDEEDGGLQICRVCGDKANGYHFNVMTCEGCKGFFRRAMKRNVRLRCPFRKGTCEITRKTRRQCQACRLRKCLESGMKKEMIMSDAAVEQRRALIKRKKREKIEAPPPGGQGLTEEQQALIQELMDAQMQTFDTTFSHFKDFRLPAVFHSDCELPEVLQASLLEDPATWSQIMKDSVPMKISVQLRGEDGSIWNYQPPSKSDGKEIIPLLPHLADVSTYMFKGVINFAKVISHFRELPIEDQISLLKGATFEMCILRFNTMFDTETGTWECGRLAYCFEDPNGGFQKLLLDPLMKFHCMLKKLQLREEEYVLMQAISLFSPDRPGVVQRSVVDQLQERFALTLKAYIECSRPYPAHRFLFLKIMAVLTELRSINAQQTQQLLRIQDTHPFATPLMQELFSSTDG

In the case of `O=C(O)CCCc1c[nH]c2ccccc12`, the max response in experiment [1] is -0.908%. The compound was classed as inactive in experiment [2].
